# A selection: hits, their analogues and other compounds. The true share with any hit is near 8.9%.
# DRD3 agonist = qHTS of D3 Dopamine Receptor Agonist: qHTS; AID 652048, 2013; max activation, %; 410,000 tested, 0.58% active; D(3) dopamine receptor (Homo sapiens), P35462; D3R DiscoveRx beta-arrestin cells, luminescence, 90 min; in the data active = max activation above about 30%; note: 0% is about no effect
# Target sequence (P35462 whole entry, looked up): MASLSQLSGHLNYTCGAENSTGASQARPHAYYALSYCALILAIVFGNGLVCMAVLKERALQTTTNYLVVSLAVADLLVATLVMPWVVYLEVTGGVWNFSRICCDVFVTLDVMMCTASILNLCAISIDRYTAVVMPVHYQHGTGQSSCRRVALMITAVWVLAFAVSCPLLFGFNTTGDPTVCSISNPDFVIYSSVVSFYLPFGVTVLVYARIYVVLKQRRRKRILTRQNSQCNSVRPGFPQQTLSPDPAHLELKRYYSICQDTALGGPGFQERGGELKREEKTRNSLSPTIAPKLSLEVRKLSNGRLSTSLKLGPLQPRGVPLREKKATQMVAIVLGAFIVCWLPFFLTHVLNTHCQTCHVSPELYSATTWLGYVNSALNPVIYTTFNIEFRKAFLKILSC
#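 Cells at 1500/well, incubated overnight, then treated with pinned compounds (dopamine as control) for 90 min at 37 degrees C. DiscoveRx reagent added for 30 - 60 minutes at room temperature; luminescence read.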
# D3 antag = qHTS of D3 Dopamine Receptor Antagonist: qHTS; D3R cells, DiscoveRx beta-arrestin luminescence, antagonist mode; hits give low values; max response, negative = inhibition, %; AID 652054, 2013; D(3) dopamine receptor (Homo sapiens), P35462; 360,000 tested, 2.5% active; in the data active = max response below about -50%; inconclusive = no clear call, values can overlap the other calls; note: % is set by controls: 0 for no effect and ±100 for the full control effect
#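 Cells expressing the human receptor were seeded at 1500 cells/well, incubated overnight at 37 degrees C in 5% CO2, then exposed to library compounds with dopamine controls for 90 minutes at 37 degrees C before luminescent detection.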
# KB-3-1 cytotox = qHTS assay for MDR1-selective chemotherapeutics: Primary screen using the parental adenocarcinoma cell KB-3-1; KB-3-1 viability, CellTiter-Glo ATP luminescence, 72 h; Potency, µM (titrated, usually from 46.1 µM), hits mostly cytotoxic; 400,000 tested, 1.4% active; note: potency is the fitted concentration of half-maximal effect; % is set by controls: 0 for no effect and ±100 for the full control effect; nearly all actives have a fitted effect of over 60% in size
#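 Parental KB-3-1 adenocarcinoma cells in phenol-red-free DMEM with 10% FBS were pin-treated with compounds at several concentrations, incubated 72 h at 37 °C, and viability read by CellTiter-Glo luminescence; concentration-effect curves were fitted after normalization.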
# KB-V1 cytotox = qHTS assay for MDR1-selective chemotherapeutics: Primary screen using the drug-selected MDR subline cells KB-V1; KB-V1 MDR cells viability, CellTiter-Glo, 72 h; Potency, µM (series often up to 46.1 µM), most hits filed as cytotoxic; 400,000 tested, 3.4% active; AID 1347076, 2019; note: potency is the fitted concentration of half-maximal effect; % is set by controls: 0 for no effect and ±100 for the full control effect; nearly all actives have a fitted effect of over 60% in size
#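 Cells of the MDR subline KB-V1 are plated, dosed with compound at multiple concentrations, and incubated 72 h at 37 degrees C; CellTiter-Glo is then added and luminescence read after 10 min.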
# MCF10A rereplic = A quantitative high throughput screen for small molecules that induce DNA re-replication in MCF 10a normal breast cells; 350,000 tested, 2.9% active; MCF 10A DNA re-replication, Hoechst nuclear intensity, 48 h; Potency, µM (top dose mostly 46.1 µM), inactives show at the highest dose activity, positive = re-replication, hits mostly activators; note: potency is the fitted concentration of half-maximal effect; % of control where 0% means no effect; nearly all actives have a fitted effect of over 50% in size
# SW480 rerep = A quantitative high throughput screen for small molecules that induce DNA re-replication in SW480 colon adenocarcinoma cells; AID 624297, 2012; SW480 DNA re-replication, Hoechst DNA content imaging, 48 h; 340,000 tested, 1.8% active; Potency, µM (highest dose often 46.1 µM), for the others: at the highest dose re-replication activation, most hits filed as activators; note: potency is the fitted concentration of half-maximal effect; % of control where 0% means no effect; nearly all actives have a fitted effect of over 55% in size
#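 DNA re-replication was detected as more nuclei of elevated Hoechst intensity after 48 hr exposure to compound (23 nL pinned per well of 250 cells).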
# * marks the source's active call; other numbers are inactive results; i = inactive; u = inconclusive; x = no result given; ! = a repeat was not active; [ ] = another dose, or the depositor's remark. Unless noted, calls come from the whole dose curve; as a rule, active = well fitted curve in the direction sought with a large enough effect; inconclusive = small, poorly fitted or top-dose-only effect, or another doubt; inactive = no such curve, though single readings can be large; an effect the other way counts as inactive or inconclusive.
SMILES,DRD3 agonist,D3 antag,KB-3-1 cytotox,KB-V1 cytotox,MCF10A rereplic,SW480 rerep
Cc1ccc(NC(=O)Cn2c(=O)n(CCCCC(=O)NCCc3ccccc3)c(=O)c3ccccc32)c(C)c1,-9.3,x,i,i,x,x
COc1ccc(CNC(=O)c2cc3cccc4c3n2CC(C)S4)cc1 (centres undefined),-5.2,x,i,i,x,x
COc1ccc(NC(=O)[C@@H](c2ccccc2)N2Cc3ccccc3C2=O)cc1OC,5.6,x,i,i,x,x
COc1ccc(NCc2cc3cc(OC)ccc3[nH]c2=O)cc1,-7.5,-12.2,i,18.4µM*,-6.7%,25.9%
Cc1ccc(Cn2c(=O)n(Cc3ccccc3)c(=O)c3oc4ccccc4c32)cc1,-5.1,x,i,i,x,x
O=C(Nc1cc(Cl)cc(Cl)c1)c1ccc(Cn2c(=O)[nH]c3ccsc3c2=O)cc1,-3.8,-10.0,16.4µM*,i,23.1µM*,8.2%
CC(C)Oc1cccc(C(=O)Nc2ccc3oc(-c4ccccc4)nc3c2)c1,3.7,x,u,u,x,x
Clc1ccc2nc(COc3ccccc3)[nH]c2c1,-7.7,-14.0,u,i,3.26µM*,7.31µM*
N=c1c(C(=O)NC2CCCC2)cc2c(=O)n3ccccc3nc2n1CCN1CCOCC1,-13.2,-3.6,i,i,u,2.82µM*
COC(=O)c1ccccc1C(=O)c1c(C)cc(C)cc1C,x,x,x,i,x,x
CC(C)(C)CC(=O)Nc1nnc2n1CCS2,-9.1,x,i,i,x,x
CC(C)Oc1ccc(C(=O)N/N=C/c2ccc(-c3ccc(S(=O)(=O)Nc4ncccn4)cc3)o2)cc1,5.1,-54.5*,i,i,16.2%,0.5%[9.22 µM]
C[C@H]1OC(OC2C(O)[C@@H](O)C(OC3C(O)[C@@H](O)C(O)O[C@@H]3CO)O[C@@H]2CO)[C@H](O)C(O)C1N[C@H]1C=C(CO)[C@@H](O)[C@H](O)C1O (some centres undefined),x,x,x,x,-4.0%,-6.5%
CCCCCCCCN1C(=O)[C@H](CC(=O)NCCCOCCCC)C[C@@]2(C(=O)OC)CC(C)(C)CC=C12,0.0,3.9,18.4µM*,23.1µM*,x,x
Nc1nc(NCc2ccco2)nc(N2CCN(Cc3ccccc3)CC2)c1[N+](=O)[O-],-13.6,-78.7*,i,i,23.2%,u
Cc1ccccc1-c1ncc(CN2CCN(C3CCCC3)C(CCO)C2)cn1 (centres undefined),-13.1,20.1,i,i,4.2%,-10.1%
Cc1ccc(C(=O)CCC(=O)Nc2ccc(Cl)c(S(=O)(=O)Nc3cccc(Cl)c3)c2)cc1,-3.3,u,i,16.4µM*,4.8%,-4.5%
Cc1ccccc1-n1c(SCC(=O)NCc2cccs2)nc2ccccc2c1=O,-2.2,2.2,i,5.8µM*,3.1%,10.1%
Cc1ccc2nc(-c3ccc(C)c(NC(=O)COc4ccc(Br)cc4)c3)oc2c1,x,x,u,i,x,x
Cc1ccc(-c2cn(-c3ccc(SC(F)F)cc3)c3[n+]2CCC3)cc1,-9.7,-11.1,2.06µM*,i,1.7%,-6.6%
CCC(=O)O[C@@H]1[C@H](C)O[C@H](O[C@H]2[C@@H](N(C)C)[C@H](O)[C@@H](O[C@@H]3[C@@H](CC=O)C[C@@H](C)[C@@H](O)/C=C\C=C/C[C@@H](C)OC(=O)C[C@@H](OC(=O)CC)[C@H]3OC)O[C@H]2C)C[C@]1(C)O,x,x,x,x,-2.4%[20.6 µM],-1.5%[20.6 µM]
CCc1nc2c(OCc3cc(Cl)cc(Cl)c3)cccn2c1N(C)C(=O)c1ccc(OC)cc1,-10.9,-62.9*,i,u,x,x
CCOC(=O)c1cccc(Nc2ncnc3ccccc23)c1,0.2,-7.8,i,11.6µM*,-1.0%,-2.9%
COc1ccc(NCc2cc3ccccc3[nH]c2=O)cc1,-2.5,-19.1,i,i,19.8%,-4.9%[9.22 µM]
COc1ccc(CCNC(=O)Cn2nc(C)c3c(C)n(-c4ccccc4)nc3c2=O)c(OC)c1,-0.9,-2.6,i,i,2.4%,-3.2%
Cc1ccc(Nc2nc(N/N=C/c3c[nH]c4ccccc34)nc(N3CCOCC3)n2)cc1,-15.1,-21.0,i,u,u,13µM*
O=C(Nc1cc2c(cc1C(=O)c1ccccc1Br)OCCO2)c1ccccc1,4.2,x,x,x,x,x
